Molecules are shown by their SMILES. “And” between values parts separate entries of the source, which are not always exact repeats. Equal values may be shown once. Results filed as inconclusive are left out. Entries that show only a call come without a potency. The source made the active and inactive calls. Unless noted, the call rests on the fitted dose curve; in most records, active means well fitted cell-killing curve with a large enough effect in the repeat runs; inconclusive means weak or mixed curves, or effect the other way; inactive means no such curve, though single readings can be large or run the other way.

Peroxisome proliferator-activated receptor delta (Homo sapiens), sequence (Q03181 whole entry, looked up): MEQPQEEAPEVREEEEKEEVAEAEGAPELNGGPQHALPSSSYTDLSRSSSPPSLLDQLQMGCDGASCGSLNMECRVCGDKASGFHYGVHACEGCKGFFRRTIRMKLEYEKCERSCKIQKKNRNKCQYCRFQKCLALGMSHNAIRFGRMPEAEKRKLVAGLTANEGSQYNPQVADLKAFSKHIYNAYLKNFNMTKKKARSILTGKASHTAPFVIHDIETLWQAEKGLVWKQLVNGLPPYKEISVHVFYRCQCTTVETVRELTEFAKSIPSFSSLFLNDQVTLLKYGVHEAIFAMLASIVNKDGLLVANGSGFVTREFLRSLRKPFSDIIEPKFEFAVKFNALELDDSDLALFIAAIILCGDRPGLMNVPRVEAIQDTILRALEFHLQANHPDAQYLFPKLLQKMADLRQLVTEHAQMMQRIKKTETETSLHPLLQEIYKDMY

In one assay the target is Peroxisome proliferator-activated receptor delta (Homo sapiens) (UniProt Q03181). The assay is described as follows: qHTS assay to identify small molecule antagonists of the peroxisome proliferator-activated receptor delta (PPARd) signaling pathway (AID 743215; active means well fitted inhibition curve with a large enough effect in the signal ratio in the repeat runs, not every such curve was filed as active; the % refers to the signal ratio;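 further: cells stimulated with agonist L165041 at 300 nM final during compound exposure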). The following applies: HEK293H PPARd-UAS-bla, beta-lactamase FRET ratio, antagonist, 17 h; series mostly up to 62 µM. The method, boiled down:
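Inhibition of L165041-driven (300 nM final) PPARd signaling is scored in HEK293H UAS-bla cells. Exposure lasts 17 h at 37 C; beta-lactamase activity is then read by FRET substrate fluorescence after 2 h at room temperature.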
As to `O=C1c2cccc(O)c2C(=O)c2c(O)cccc21`, the Potency entry was “inactive”.

Take `O=C(O)c1ccccc1Nc1cccc(C(F)(F)F)c1`: the Potency entry is “inactive”.

Consider `CC1=CCC(C(C)(C)O)CC1` (stereo unspecified), for which the Potency entry was “inactive”.

Turning to `Nc1ccccc1N`, the Potency result is “inactive”.

For `CCCCC/C=C/C=C/C=O`, the Potency result is “inactive”.

Consider `c1ccc2cc(Nc3ccc(Nc4ccc5ccccc5c4)cc3)ccc2c1`, for which the Potency result was “inactive”.

`CCCCCCCCCCCO`: the Potency result was “inactive”.

In the case of `O=C(c1ccccc1)c1ccc(O)cc1O`, the Potency entry is “inactive”.

On to `Cc1cc2nc3c(=O)[nH]c(=O)nc-3n(C[C@H](O)[C@H](O)[C@H](O)CO)c2cc1C`, for which the Potency result is “inactive”.

Consider `O=C1OC2(c3cc(Br)c(O)c(Br)c3Oc3c2cc(Br)c(O)c3Br)c2c(Cl)c(Cl)c(Cl)c(Cl)c21`, for which the Potency entry was “inactive”.

In the case of `NC=O`, the Potency result was “inactive”.

As for `O=Cc1ccccc1O`, the Potency entry was “inactive”.

Turning to `C#C[C@]1(O)CC[C@H]2[C@@H]3CCc4cc(OC)ccc4[C@H]3CC[C@@]21C`, the Potency entry was “inactive”.

In the case of `CC(=O)O[C@]1(C(C)=O)CC[C@H]2[C@@H]3C=C(Cl)C4=CC(=O)[C@@H]5C[C@@H]5[C@]4(C)[C@H]3CC[C@@]21C`, the Potency result was “inactive”.

Regarding `C=C(C)C(=O)OCCOC(=O)C(=C)C`, the Potency result is “inactive”.

As to `COC(=O)CCC(=O)OC`, the Potency result was “inactive”.

Regarding `Nc1ccc(Cl)cc1Cl`, the Potency entry was “inactive”.

Another assay has as its target Bile acid receptor (Homo sapiens) (UniProt Q96RI1). Nature of the assay: qHTS assay to identify small molecule antagonists of the farnesoid-X-receptor (FXR) signaling pathway (AID 743217; active means well fitted inhibition curve with a large enough effect in the signal ratio in the repeat runs, not every such curve was filed as active; the % refers to the signal ratio). The conditions noted are these: HEK293T FXR-UAS-bla, beta-lactamase ratio, CDCA-stimulated, 16 h; series mostly up to 62.6 µM. The essentials: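 Antagonist mode against 50 uM (final) chenodeoxycholic acid stimulation in FXR-bla HEK 293T cells, 16 h at 37 °C. Inhibition detected as reduced beta-lactamase activity via LiveBLAzer B/G FRET fluorescence after 2 h at room temperature.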
As to `O=C1c2cccc(O)c2C(=O)c2c(O)cccc21`, the Potency entry is “inactive”.

For `CC(C)=CCC/C(C)=C\CO`, the Potency result was “inactive”.

For `CC1=CCC(C(C)(C)O)CC1` (stereo unspecified), the Potency result is “inactive”.

With `CCCCC/C=C/C=C/C=O`, the Potency result was “inactive”.

As to `c1ccc2cc(Nc3ccc(Nc4ccc5ccccc5c4)cc3)ccc2c1`, the Potency entry is “inactive”.

`CCCCNS(=O)(=O)c1ccccc1`: the Potency result is “inactive”.

As to `O=C(c1ccccc1)c1ccc(O)cc1O`, the Potency entry was “inactive”.

Regarding `Cc1cc2nc3c(=O)[nH]c(=O)nc-3n(C[C@H](O)[C@H](O)[C@H](O)CO)c2cc1C`, the Potency result is “inactive”.

`NC=O`: the Potency entry is “inactive”.

For `C#C[C@]1(O)CC[C@H]2[C@@H]3CCc4cc(OC)ccc4[C@H]3CC[C@@]21C`, the Potency entry is “inactive”.

Take `COC(=O)CCC(=O)OC`: the Potency entry is “inactive”.

Consider `CC(=O)Oc1ccccc1C(=O)Nc1ncc([N+](=O)[O-])s1`, for which the Potency result is “inactive”.

As for `Nc1ccc(Cl)cc1Cl`, the Potency result is “inactive”.

As for `CC(C)OC(=O)C(C)(C)Oc1ccc(C(=O)c2ccc(Cl)cc2)cc1`, the Potency result was “inactive”.

Tested on in the next assay: not listed separately
The assay is described as follows: qHTS assay to identify small molecule agonists of the farnesoid-X-receptor (FXR) signaling pathway - cell viability counter screen (AID 743218). Further: nearly all actives have a fitted effect of over 45% in size. Further: potency means the concentration at half of the fitted maximal effect. The following applies: FXR-bla HEK293T viability, CellTiter-Glo luminescence, 16 h; series mostly up to 62.6 µM. The method, boiled down:
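Cytotoxicity counter-screen run in parallel, same wells: FXR-UAS-bla HEK 293T cells dosed 16 h at 37 C, viability read by CellTiter-Glo luminescence after 30 min at room temperature.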
Turning to `c1ccncc1`, the Potency entry is “inactive”.

As to `O=C(c1ccccc1)c1ccccc1O`, the Potency entry is “inactive”.

In the case of `O=C1c2cccc(O)c2C(=O)c2c(O)cccc21`, the Potency result was “inactive”.

On to `Cc1ccc(C(=O)c2cc(O)c(O)c([N+](=O)[O-])c2)cc1`, for which the Potency result is “inactive”.

Take `CC(C)=CCC/C(C)=C\CO`: the Potency entry is “inactive”.

In the case of `CC(C)CC(C)(O)C#CC(C)(O)CC(C)C` (stereo unspecified), the Potency result is “inactive”.

In the case of `O=C(O)c1ccccc1Nc1cccc(C(F)(F)F)c1`, the Potency result is “inactive”.

For the compound `CCCCOCCOCCO`, the Potency result is “inactive”.

On to `CC1=CCC(C(C)(C)O)CC1` (stereo unspecified), for which the Potency entry was “inactive”.

For the compound `CCCCC/C=C/C=C/C=O`, the Potency result is “inactive”.

For `c1ccc2cc(Nc3ccc(Nc4ccc5ccccc5c4)cc3)ccc2c1`, the Potency entry is “inactive”.

As for `Nc1ncn([C@@H]2O[C@H](CO)[C@@H](O)[C@H]2O)c(=O)n1`, the Potency result is “inactive”.

In the case of `CC(C)=CCCC(C)CCO` (stereo unspecified), the Potency entry was “inactive”.

With `CCCCNS(=O)(=O)c1ccccc1`, the Potency entry is “inactive”.

Turning to `C/C=C/C(=O)O`, the Potency result was “inactive”.

In the case of `CCCCCCCCCCCO`, the Potency entry was “inactive”.

For the compound `O=C(c1ccccc1)c1ccc(O)cc1O`, the Potency result is “inactive”.

`Cc1cc2nc3c(=O)[nH]c(=O)nc-3n(C[C@H](O)[C@H](O)[C@H](O)CO)c2cc1C`: the Potency result is “inactive”.

Regarding `O=C1OC2(c3cc(Br)c(O)c(Br)c3Oc3c2cc(Br)c(O)c3Br)c2c(Cl)c(Cl)c(Cl)c(Cl)c21`, the Potency entry is “inactive”.

With `Nc1ccc(S(=O)(=O)Nc2cnc3ccccc3n2)cc1`, the Potency result was “inactive”.

For the compound `NC=O`, the Potency entry is “inactive”.

Consider `O=Cc1ccccc1O`, for which the Potency entry is “inactive”.

Take `C[C@]12CC[C@H]3[C@@H](CCC4=CC(=O)CC[C@@]43C)[C@@H]1CC[C@@H]2C(=O)CO`: the Potency result is “inactive”.

For the compound `CCCCC(CC)COCC1CO1` (stereo unspecified), the Potency result was “inactive”.

In the case of `CC(=O)CC/C=C(\C)CCC=C(C)C`, the Potency result was “inactive”.

Turning to `CCCCc1oc2ccccc2c1C(=O)c1cc(I)c(OCCN(CC)CC)c(I)c1`, the Potency is 34.9 µM (active) and 18.8 µM (active).

For `C=C(C)C1CC=C(C)CC1` (stereo unspecified), the Potency result is “inactive”.

For `O=C(Nc1ccc([N+](=O)[O-])cc1Cl)c1cc(Cl)ccc1O`, the Potency is 1.38 µM (active) and 1.16 µM (active).

As to `C#C[C@]1(O)CC[C@H]2[C@@H]3CCc4cc(OC)ccc4[C@H]3CC[C@@]21C`, the Potency result was “inactive”.

Take `CC(=O)O[C@]1(C(C)=O)CC[C@H]2[C@@H]3C=C(Cl)C4=CC(=O)[C@@H]5C[C@@H]5[C@]4(C)[C@H]3CC[C@@]21C`: the Potency result was “inactive”.

`Nc1ccc(Nc2ccccc2)cc1`: the Potency entry was “inactive”.

Regarding `C=C(C)C(=O)OCCOC(=O)C(=C)C`, the Potency result is “inactive”.

As for `O=C(c1ccc(OCCN2CCCCC2)cc1)c1c(-c2ccc(O)cc2)sc2cc(O)ccc12`, the Potency is 49 µM (active) and 12.3 µM (active) and 23.7 µM (active).

In the case of `COC(=O)CCC(=O)OC`, the Potency entry was “inactive”.

Regarding `Nc1ccc(Cl)cc1Cl`, the Potency entry is “inactive”.

`CC(C)OC(=O)C(C)(C)Oc1ccc(C(=O)c2ccc(Cl)cc2)cc1`: the Potency entry is “inactive”.

Another assay deals with Bile acid receptor (Homo sapiens) (UniProt Q96RI1). The assay is described as follows: qHTS assay to identify small molecule agonists of the farnesoid-X-receptor (FXR) signaling pathway (AID 743220; active means well fitted activation curve with a large enough effect in the signal ratio in the repeat runs, not every such curve was filed as active; the % refers to the signal ratio). The conditions noted are these: HEK293T FXR-UAS-bla, beta-lactamase FRET ratio, 16 h; series mostly up to 62.6 µM. The essentials: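 Beta-lactamase reporter under UAS control in GeneBLAzer FXR HEK 293T cells (5000/well) measured with LiveBLAzer FRET substrate after 2 h at room temperature. Compound exposure lasted 16 h at 37C.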
Bile acid receptor (Homo sapiens), sequence (Q96RI1 whole entry, looked up): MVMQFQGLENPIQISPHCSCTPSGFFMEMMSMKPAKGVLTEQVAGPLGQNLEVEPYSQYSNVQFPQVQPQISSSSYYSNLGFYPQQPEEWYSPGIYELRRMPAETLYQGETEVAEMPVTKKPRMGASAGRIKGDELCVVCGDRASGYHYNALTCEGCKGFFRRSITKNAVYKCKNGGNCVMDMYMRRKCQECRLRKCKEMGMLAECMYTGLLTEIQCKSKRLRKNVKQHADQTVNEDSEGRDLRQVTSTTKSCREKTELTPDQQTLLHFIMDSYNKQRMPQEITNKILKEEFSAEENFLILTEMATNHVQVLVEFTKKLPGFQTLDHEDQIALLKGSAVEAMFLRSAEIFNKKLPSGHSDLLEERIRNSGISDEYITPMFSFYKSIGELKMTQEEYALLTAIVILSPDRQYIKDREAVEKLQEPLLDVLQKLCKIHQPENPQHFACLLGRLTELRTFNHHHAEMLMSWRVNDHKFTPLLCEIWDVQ
Turning to `CCCCNS(=O)(=O)c1ccccc1`, the outcome was inactive.

As to `NC=O`, the outcome was inactive.

Take `COC(=O)CCC(=O)OC`: the result was inactive.

As to `CC(C)OC(=O)C(C)(C)Oc1ccc(C(=O)c2ccc(Cl)cc2)cc1`, the outcome was inactive.
